Assay results: PubChem BioAssay
Activity calls are given as the source filed them.

Assays:
[1] = test system: PRMT1 (protein arginine N-methyltransferase 1); assay: small molecules binding arginine methyltransferase PRMT1 – biochemical, small-molecule microarray, 635 nm fluorescence, primary screen (AID 1088); conditions: higher = more signal;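 further: binding of Prmt1 protein to compounds spotted on small-molecule microarray slides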
[2] = growth effects on S. cerevisiae YJM789 – YJM789 clinical isolate, OD600, 24 h, basal, primary screen (AID 1089); conditions: higher = more signal, called active from +8 up or from −8 down;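 further: growth of clinical yeast isolate S. cerevisiae YJM 789 seeded 1000 cells per well; test concentration not given here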
[3] = S. pombe growth modifiers, basal conditions – strain 972, OD600, 24 h, no modulator, primary screen (AID 1090);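 further: basal condition with compound alone and no growth modifier present; test concentration not given here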; conditions: S. pombe 972 growth, higher = more signal, called active from +8 up or from −8 down
[4] = budding yeast growth modifiers under rapamycin – strain BY4716, OD600, 96 h, primary screen (AID 1091); further: test concentration not given here; conditions: S. cerevisiae BY4716 + rapamycin, higher = more signal, called active from +8 up or from −8 down
[5] = target: Torsin-1A-interacting protein 2 (Homo sapiens) (UniProt Q8NFQ8); assay: small molecules binding lysate-expressed LULL1 – cell lysate, human LULL1 lysate, 635/667 nm fluorescence, primary screen (AID 1092); conditions: small-molecule microarray, hLULL1 lysate binding, 635 nm fluorescence; higher = more signal;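 further: probe is lysate of COS7 cells overexpressing human LULL1; score merges per-feature 667 nm fluorescence with signal-to-noise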
[6] = optical density change of DRC41 E. coli – strain DRC41, OD650, 24 h, E. coli filamentation project, primary screen (AID 1093);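 further: MC1000 strain lacking acrAB efflux and sulA so SOS filamentation is blocked; test concentration not given here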; conditions: E. coli DRC41 growth, higher = more signal, called active from +8 up or from −8 down
[7] = probe aLefty2 binding to arrayed compounds – biochemical, biotinylated probe, 635/667 nm fluorescence, primary screen (AID 1094); conditions: small-molecule microarray, higher = more signal;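 further: score merges spot fluorescence near 667 nm with spot signal-to-noise ratio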
[8] = test system: Noggin (protein binding on small-molecule microarray); assay: small molecules binding Noggin protein – biochemical, 635/667 nm fluorescence, primary screen (AID 1095); conditions: 635 nm fluorescence, higher = more signal;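 further: score merges 667 nm feature fluorescence with signal to noise over triplicate slides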
[9] = target: Neurogenic locus notch homolog protein 3 (Homo sapiens) (UniProt Q9UM47); assay: small molecules binding NOTCH3 protein – biochemical, 635/667 nm fluorescence, primary screen (AID 1096); conditions: small-molecule microarray, 635 nm fluorescence, higher = more signal
[10] = probe aEGFR binding to arrayed compounds – biochemical, biotinylated probe, 635/667 nm fluorescence, primary screen (AID 1097); conditions: small-molecule microarray, higher = more signal;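 further: probe is a biotinylated anti-EGFR antibody binding compounds printed on slides; score combines fluorescence near 667 nm and signal to noise of each spot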

Sequence of Torsin-1A-interacting protein 2 (Homo sapiens) (Q8NFQ8 whole entry, looked up): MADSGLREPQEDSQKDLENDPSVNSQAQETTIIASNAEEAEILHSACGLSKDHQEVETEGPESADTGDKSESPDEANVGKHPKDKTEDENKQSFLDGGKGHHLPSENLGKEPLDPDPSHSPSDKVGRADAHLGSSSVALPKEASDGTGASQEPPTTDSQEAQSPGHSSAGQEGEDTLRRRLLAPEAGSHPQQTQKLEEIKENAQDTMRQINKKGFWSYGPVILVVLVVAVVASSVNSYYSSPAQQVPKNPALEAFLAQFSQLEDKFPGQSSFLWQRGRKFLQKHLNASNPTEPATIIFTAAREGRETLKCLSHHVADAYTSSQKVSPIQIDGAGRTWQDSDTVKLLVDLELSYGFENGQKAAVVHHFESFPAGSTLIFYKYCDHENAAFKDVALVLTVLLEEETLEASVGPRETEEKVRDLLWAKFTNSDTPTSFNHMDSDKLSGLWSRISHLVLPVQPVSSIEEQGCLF
Sequence of Neurogenic locus notch homolog protein 3 (Homo sapiens) (Q9UM47 whole entry, looked up): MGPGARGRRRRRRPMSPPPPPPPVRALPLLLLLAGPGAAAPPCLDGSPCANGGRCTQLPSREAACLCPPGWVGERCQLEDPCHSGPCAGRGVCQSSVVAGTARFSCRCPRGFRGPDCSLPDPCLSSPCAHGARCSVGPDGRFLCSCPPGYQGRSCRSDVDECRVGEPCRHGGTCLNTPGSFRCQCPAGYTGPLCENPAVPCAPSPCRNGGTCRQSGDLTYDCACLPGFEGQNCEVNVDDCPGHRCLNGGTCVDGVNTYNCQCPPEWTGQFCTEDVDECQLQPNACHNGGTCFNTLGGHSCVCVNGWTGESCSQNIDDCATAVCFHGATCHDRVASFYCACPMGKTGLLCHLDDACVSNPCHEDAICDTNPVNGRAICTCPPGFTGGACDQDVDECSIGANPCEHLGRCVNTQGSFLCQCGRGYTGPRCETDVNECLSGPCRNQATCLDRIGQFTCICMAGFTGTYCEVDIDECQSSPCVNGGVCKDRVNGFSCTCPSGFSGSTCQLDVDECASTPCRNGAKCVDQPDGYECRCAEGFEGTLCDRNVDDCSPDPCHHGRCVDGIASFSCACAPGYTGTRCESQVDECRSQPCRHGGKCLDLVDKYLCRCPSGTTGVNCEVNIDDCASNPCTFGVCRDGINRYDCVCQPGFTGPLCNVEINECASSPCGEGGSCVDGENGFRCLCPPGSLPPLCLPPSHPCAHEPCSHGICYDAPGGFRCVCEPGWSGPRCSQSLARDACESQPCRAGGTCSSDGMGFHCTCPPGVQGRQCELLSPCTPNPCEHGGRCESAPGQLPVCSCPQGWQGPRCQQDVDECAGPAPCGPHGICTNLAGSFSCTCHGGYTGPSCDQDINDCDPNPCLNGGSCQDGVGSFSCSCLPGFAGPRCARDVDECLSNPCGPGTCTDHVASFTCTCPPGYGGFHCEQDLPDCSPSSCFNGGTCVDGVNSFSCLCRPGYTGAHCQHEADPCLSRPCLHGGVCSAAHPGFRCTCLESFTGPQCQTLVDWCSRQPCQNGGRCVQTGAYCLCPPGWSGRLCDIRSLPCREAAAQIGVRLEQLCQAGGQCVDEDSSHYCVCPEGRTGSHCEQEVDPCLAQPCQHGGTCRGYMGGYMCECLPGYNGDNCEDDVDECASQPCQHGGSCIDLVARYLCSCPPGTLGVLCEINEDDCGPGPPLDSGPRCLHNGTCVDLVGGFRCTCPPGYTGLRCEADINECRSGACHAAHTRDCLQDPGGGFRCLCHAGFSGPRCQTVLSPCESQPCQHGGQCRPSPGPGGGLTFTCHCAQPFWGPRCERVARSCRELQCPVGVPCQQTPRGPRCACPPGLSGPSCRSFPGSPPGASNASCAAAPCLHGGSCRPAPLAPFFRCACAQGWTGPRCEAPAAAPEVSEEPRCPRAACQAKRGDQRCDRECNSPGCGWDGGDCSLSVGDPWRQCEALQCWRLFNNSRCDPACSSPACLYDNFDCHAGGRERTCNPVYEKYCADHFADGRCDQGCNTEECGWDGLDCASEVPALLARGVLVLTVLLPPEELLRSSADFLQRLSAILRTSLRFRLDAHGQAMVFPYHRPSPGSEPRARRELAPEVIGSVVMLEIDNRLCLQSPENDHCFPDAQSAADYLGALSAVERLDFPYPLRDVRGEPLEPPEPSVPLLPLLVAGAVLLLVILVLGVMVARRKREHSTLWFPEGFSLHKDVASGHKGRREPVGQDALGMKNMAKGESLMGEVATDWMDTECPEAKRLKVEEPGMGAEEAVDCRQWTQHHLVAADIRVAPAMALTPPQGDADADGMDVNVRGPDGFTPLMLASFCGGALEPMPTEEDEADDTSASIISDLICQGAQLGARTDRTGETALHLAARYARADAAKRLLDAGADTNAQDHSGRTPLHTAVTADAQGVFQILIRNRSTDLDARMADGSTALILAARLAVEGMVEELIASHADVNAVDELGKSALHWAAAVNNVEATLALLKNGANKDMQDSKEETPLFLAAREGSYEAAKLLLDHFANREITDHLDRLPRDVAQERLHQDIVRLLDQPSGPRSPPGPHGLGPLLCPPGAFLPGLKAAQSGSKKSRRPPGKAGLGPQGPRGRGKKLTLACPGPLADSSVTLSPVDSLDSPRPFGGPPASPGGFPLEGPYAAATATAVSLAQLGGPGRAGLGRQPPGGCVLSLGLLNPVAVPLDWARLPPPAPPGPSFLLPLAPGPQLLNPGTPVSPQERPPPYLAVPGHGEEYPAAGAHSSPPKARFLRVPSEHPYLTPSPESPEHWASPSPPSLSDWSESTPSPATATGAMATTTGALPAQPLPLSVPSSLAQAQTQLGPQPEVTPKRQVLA

Row | Compound | composite z-score [1] | z-score [2] | z-score [3] | z-score [4] | composite z-score [5] | z-score [6] | composite z-score [7] | composite z-score [8] | composite z-score [9] | composite z-score [10]
1 | NC(=O)NCC#Cc1ccc2c(c1)[C@]1(C(=O)N2)[C@H](c2ccccc2OCCO)N2[C@H](c3ccccc3)[C@H](c3ccccc3)OC(=O)[C@H]2[C@@H]1C(=O)N1CCCCCCC1 | 1.55 | 0.456 (inactive) | -1.36 (inactive) | 1.49 (inactive) | 4.09 | 1.26 (inactive) | 1.79 | 1.8 | 1.11 | 1.21
2 | COc1ccccc1CN1C(=O)c2ccccc2[C@](Cc2ccccc2I)(C(=O)NCc2ccccc2)[C@@H]1c1ccc(CO)cc1 | 1.02 | -0.295 (inactive) | -0.127 (inactive) | -0.694 (inactive) | 2.22 | 0.106 (inactive) | 0.0023 | -0.373 | -0.418 | -0.0432
3 | CN(C)CCCC[C@@H]1NC(=O)[C@@H]2C[C@H](C(=O)NCCCCCCN)[C@H](c3ccc(O)cc3)N2C1=O | 1.18 | 0.377 (inactive) | -2.04 (inactive) | 0.638 (inactive) | 2.52 | -0.47 (inactive) | 0.892 | 0.855 | 0.526 | 0.678
4 | Oc1ccc2cc[n+](Cc3cccc(OC(F)(F)F)c3)cc2c1 | 0.488 | 0.573 (inactive) | 0.439 (inactive) | 4.58 (inactive) | 1.65 | 0.713 (inactive) | -0.0541 | 1.26 | 0.646 | -0.0177
5 | C=C[C@@H](C)[C@@H](OC(=O)Nc1ccc(OC)cc1)c1ccc(O)c2ccccc12 | 0.906 | -24.7 (active) | -20.9 (active) | -3.73 (inactive) | 1.15 | 1.02 (inactive) | -0.17 | 1.15 | 0.514 | -0.116
6 | O=C1C2C=CC(C(O)c3cccc4ccccc34)N(n3cnnc3)C2C(=O)N1Cc1ccccc1 (stereo not given) | -0.117 | -26.6 (active) | -16.1 (active) | -0.0039 (inactive) | 0.846 | -1.18 (inactive) | 0.93 | 0.56 | 0.467 | 0.804
7 | O=c1cccc(-c2ccc3ccccc3c2)o1 | -0.387 | -11.9 (active) | -15 (active) | -3.02 (inactive) | -0.0751 | 1.82 (inactive) | 0.0673 | -0.0993 | -0.349 | -0.138
8 | CC(C)NC(=O)[C@@H]1c2ccccc2C(=O)N(C2CCCCC2)[C@H]1c1ccc(CO)cc1 | 0.4 | -0.455 (inactive) | 0.0765 (inactive) | 0.13 (inactive) | 1.48 | 0.0495 (inactive) | 0.25 | -0.123 | 0.108 | 0.262
9 | C=CCCN(CC#C[C@H]1Oc2ccccc2S(=O)(=O)N2CCC[C@@H]12)S(=O)(=O)c1ccc(C)cc1 | 0.514 | 1.15 (inactive) | -1.7 (inactive) | 0.965 (inactive) | 0.974 | -1.59 (inactive) | -0.139 | 0.264 | 0.18 | -0.145
10 | [N-]=[N+]=NCc1ccccc1C[C@]1(C(N)=O)N=C(c2ccc(OCCCO)cc2)O[C@H]1c1ccccc1N=[N+]=[N-] | 1.37 | 1.22 (inactive) | 1.29 (inactive) | 1.39 (inactive) | 2.84 | -0.0072 (inactive) | 0.175 | -0.433 | 0.616 | 0.268
11 | CC1CC/C=C\[C@H]2OC34C=CCN(Cn5nnc6ccccc65)C(=O)[C@H]3N(CCCO)C(=O)[C@@H]4C2C(=O)O1 (stereo not given in full) | -0.749 | 0.175 (inactive) | -0.463 (inactive) | 0.203 (inactive) | 0.389 | 1.82 (inactive) | -0.0499 | -0.511 | 0.0174 | -0.192
